Test results: PubChem BioAssay
The source made the active and inactive calls.

What was measured:
[1] = test system: PRMT1 (protein arginine N-methyltransferase 1); test: small molecules binding arginine methyltransferase PRMT1 – biochemical, small-molecule microarray, 635 nm fluorescence, primary screen (AID 1088); settings: higher = more signal;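 note: binding of Prmt1 protein to compounds spotted on small-molecule microarray slides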
[2] = growth effects on S. cerevisiae YJM789 – YJM789 clinical isolate, OD600, 24 h, basal, primary screen (AID 1089); settings: higher = more signal, called active from +8 up or from −8 down;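 note: growth of clinical yeast isolate S. cerevisiae YJM 789 seeded 1000 cells per well; test concentration not given here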
[3] = S. pombe growth modifiers, basal conditions – strain 972, OD600, 24 h, no modulator, primary screen (AID 1090);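 note: basal condition with compound alone and no growth modifier present; test concentration not given here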; settings: S. pombe 972 growth, higher = more signal, called active from +8 up or from −8 down
[4] = budding yeast growth modifiers under rapamycin – strain BY4716, OD600, 96 h, primary screen (AID 1091); note: test concentration not given here; settings: S. cerevisiae BY4716 + rapamycin, higher = more signal, called active from +8 up or from −8 down
[5] = target: Torsin-1A-interacting protein 2 (Homo sapiens) (UniProt Q8NFQ8); test: small molecules binding lysate-expressed LULL1 – cell lysate, human LULL1 lysate, 635/667 nm fluorescence, primary screen (AID 1092); settings: small-molecule microarray, hLULL1 lysate binding, 635 nm fluorescence; higher = more signal;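 note: probe is lysate of COS7 cells overexpressing human LULL1; score merges per-feature 667 nm fluorescence with signal-to-noise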
[6] = optical density change of DRC41 E. coli – strain DRC41, OD650, 24 h, E. coli filamentation project, primary screen (AID 1093);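 note: MC1000 strain lacking acrAB efflux and sulA so SOS filamentation is blocked; test concentration not given here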; settings: E. coli DRC41 growth, higher = more signal, called active from +8 up or from −8 down
[7] = probe aLefty2 binding to arrayed compounds – biochemical, biotinylated probe, 635/667 nm fluorescence, primary screen (AID 1094); settings: small-molecule microarray, higher = more signal;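 note: score merges spot fluorescence near 667 nm with spot signal-to-noise ratio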
[8] = test system: Noggin (protein binding on small-molecule microarray); test: small molecules binding Noggin protein – biochemical, 635/667 nm fluorescence, primary screen (AID 1095); settings: 635 nm fluorescence, higher = more signal;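 note: score merges 667 nm feature fluorescence with signal to noise over triplicate slides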
[9] = target: Neurogenic locus notch homolog protein 3 (Homo sapiens) (UniProt Q9UM47); test: small molecules binding NOTCH3 protein – biochemical, 635/667 nm fluorescence, primary screen (AID 1096); settings: small-molecule microarray, 635 nm fluorescence, higher = more signal
[10] = probe aEGFR binding to arrayed compounds – biochemical, biotinylated probe, 635/667 nm fluorescence, primary screen (AID 1097); settings: small-molecule microarray, higher = more signal;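 note: probe is a biotinylated anti-EGFR antibody binding compounds printed on slides; score combines fluorescence near 667 nm and signal to noise of each spot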
[11] = test system: Plasmodium falciparum Sir2 (PF13_0152, Sir2A); test: Plasmodium falciparum Sir2A binding compounds – biochemical, small-molecule microarray, 635 nm fluorescence, primary screen (AID 1098); settings: fluorescence 635 nm, higher = more signal;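 note: score merges spot fluorescence intensity with its signal-to-noise ratio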
[12] = probe aDKK1 binding to arrayed compounds – biochemical, biotinylated probe, 635/667 nm fluorescence, primary screen (AID 1099); settings: small-molecule microarray, higher = more signal;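 note: score merges 667nm spot fluorescence with signal to noise across triplicate slides; reference of the scale not given here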
[13] = probe aCHRDL2 binding to arrayed compounds – biochemical, biotinylated probe, 635/667 nm fluorescence, primary screen (AID 1100); settings: small-molecule microarray, higher = more signal
[14] = change in splice reporter luminescence, either direction, cell-based, HEK293, spliceosome inhibition project, primary screen (AID 1101); settings: HEK293 splicing luciferase reporter, 24 h, higher = more signal, called active from +8 up or from −8 down;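 note: HEK293 cells carrying a splicing-competent luciferase reporter gene; test concentration not given here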
[15] = target: Fibroblast growth factor 10 (Homo sapiens) (UniProt O15520); test: compounds binding fibroblast growth factor 10 – biochemical, small-molecule microarray, 635 nm fluorescence, primary screen (AID 1102); settings: FGF10 binding, fluorescence 635 nm, higher = more signal
[16] = test system: glycogen synthase kinase-3 (GSK3A per assay name; protocol says GSK3B); test: compounds binding glycogen synthase kinase-3 – biochemical, small-molecule microarray, 635 nm fluorescence, GSK3A, primary screen (AID 1103); settings: fluorescence 635 nm, higher = more signal; note: the record names both GSK3A and GSK3B
[17] = target: Epidermal growth factor receptor (Homo sapiens) (UniProt P00533); test: compounds binding epidermal growth factor receptor – biochemical, small-molecule microarray, 635 nm fluorescence, primary screen (AID 1104); settings: EGFR binding, higher = more signal;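 note: score merges 667 nm emission intensity with spot signal to noise over triplicate slides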
[18] = target: Follistatin-related protein 3 (Homo sapiens) (UniProt O95633); test: compounds binding follistatin-related protein 3 – biochemical, small-molecule microarray, 635 nm fluorescence, primary screen (AID 1105); settings: FSTL3 binding, higher = more signal;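 note: score merges emission near 667 nm and signal to noise per printed spot across three slides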
[19] = target: Dickkopf-related protein 1 (Homo sapiens) (UniProt O94907); test: small molecules binding DKK1 protein – biochemical, small-molecule microarray, 635 nm fluorescence scan, primary screen (AID 1106); settings: higher = more signal;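 note: score merges emission near 667 nm with signal to noise over three replicate slides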
[20] = test system: Inhibin beta A chain (activin A); test: small molecules binding activin A – biochemical, small-molecule microarray, 635 nm fluorescence scan, primary screen (AID 1107); settings: INHBA, higher = more signal;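 note: mouse activin A protein probed at 4.33 µg/mL on printed slides; score merges bound-protein fluorescence near 667 nm with spot signal-to-noise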

Sequence of Neurogenic locus notch homolog protein 3 (Homo sapiens) (Q9UM47 whole entry, looked up): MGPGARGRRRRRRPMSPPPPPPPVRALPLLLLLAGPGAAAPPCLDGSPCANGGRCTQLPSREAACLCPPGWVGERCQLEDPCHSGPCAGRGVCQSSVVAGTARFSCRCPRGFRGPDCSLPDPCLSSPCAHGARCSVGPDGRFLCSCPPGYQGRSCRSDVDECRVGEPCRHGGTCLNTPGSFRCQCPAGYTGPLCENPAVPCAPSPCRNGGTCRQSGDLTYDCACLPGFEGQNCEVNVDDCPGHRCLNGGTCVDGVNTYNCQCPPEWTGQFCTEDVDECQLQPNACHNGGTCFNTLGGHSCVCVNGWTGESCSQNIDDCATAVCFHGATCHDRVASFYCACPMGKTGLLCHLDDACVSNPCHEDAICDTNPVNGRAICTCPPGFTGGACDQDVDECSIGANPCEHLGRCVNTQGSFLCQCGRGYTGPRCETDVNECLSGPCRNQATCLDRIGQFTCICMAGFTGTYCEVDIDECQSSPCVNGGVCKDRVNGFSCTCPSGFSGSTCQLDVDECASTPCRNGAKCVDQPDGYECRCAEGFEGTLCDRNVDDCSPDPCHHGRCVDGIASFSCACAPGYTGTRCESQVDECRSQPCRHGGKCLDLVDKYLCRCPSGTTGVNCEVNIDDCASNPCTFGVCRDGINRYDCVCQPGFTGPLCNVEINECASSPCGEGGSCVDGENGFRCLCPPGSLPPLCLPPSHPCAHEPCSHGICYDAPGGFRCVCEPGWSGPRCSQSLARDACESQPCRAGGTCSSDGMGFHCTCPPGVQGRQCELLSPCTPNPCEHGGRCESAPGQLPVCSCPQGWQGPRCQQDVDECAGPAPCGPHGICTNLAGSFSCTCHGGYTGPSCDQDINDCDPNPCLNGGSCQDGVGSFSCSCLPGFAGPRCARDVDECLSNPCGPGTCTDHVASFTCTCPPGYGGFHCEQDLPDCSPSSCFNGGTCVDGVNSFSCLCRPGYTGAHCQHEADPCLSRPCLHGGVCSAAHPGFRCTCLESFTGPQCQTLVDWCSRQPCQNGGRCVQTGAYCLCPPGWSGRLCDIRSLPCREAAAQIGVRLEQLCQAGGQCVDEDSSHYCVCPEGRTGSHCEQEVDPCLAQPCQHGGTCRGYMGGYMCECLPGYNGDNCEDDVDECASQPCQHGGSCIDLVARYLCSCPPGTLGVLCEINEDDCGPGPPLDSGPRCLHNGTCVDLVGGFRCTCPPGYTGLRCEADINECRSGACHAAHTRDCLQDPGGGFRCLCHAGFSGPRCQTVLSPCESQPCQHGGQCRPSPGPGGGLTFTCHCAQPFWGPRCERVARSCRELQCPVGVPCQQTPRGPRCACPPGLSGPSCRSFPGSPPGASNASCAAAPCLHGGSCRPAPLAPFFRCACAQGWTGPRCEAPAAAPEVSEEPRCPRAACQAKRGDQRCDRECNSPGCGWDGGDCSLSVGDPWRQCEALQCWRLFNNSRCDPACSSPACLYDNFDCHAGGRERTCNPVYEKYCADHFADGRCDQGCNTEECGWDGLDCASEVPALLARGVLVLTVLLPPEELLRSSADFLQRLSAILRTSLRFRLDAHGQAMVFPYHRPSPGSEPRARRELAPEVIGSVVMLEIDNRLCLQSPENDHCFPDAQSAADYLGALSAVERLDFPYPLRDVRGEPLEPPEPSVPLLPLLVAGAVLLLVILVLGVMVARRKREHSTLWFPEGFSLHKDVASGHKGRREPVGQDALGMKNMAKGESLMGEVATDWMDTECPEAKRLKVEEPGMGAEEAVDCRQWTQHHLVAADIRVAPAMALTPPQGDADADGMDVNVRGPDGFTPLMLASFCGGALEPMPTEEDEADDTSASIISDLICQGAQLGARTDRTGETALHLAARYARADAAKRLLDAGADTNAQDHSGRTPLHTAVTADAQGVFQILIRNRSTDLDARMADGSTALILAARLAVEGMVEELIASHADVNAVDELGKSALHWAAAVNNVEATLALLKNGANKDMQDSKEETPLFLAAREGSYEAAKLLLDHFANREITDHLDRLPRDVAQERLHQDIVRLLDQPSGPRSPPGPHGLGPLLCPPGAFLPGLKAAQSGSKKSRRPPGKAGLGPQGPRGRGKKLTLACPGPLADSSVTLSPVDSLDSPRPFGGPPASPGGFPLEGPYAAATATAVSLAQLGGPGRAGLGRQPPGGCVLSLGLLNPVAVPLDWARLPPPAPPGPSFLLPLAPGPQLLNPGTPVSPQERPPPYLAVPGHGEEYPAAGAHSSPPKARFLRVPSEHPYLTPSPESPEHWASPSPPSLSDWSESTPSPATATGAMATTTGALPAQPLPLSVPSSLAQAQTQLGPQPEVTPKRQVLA
Sequence of Torsin-1A-interacting protein 2 (Homo sapiens) (Q8NFQ8 whole entry, looked up): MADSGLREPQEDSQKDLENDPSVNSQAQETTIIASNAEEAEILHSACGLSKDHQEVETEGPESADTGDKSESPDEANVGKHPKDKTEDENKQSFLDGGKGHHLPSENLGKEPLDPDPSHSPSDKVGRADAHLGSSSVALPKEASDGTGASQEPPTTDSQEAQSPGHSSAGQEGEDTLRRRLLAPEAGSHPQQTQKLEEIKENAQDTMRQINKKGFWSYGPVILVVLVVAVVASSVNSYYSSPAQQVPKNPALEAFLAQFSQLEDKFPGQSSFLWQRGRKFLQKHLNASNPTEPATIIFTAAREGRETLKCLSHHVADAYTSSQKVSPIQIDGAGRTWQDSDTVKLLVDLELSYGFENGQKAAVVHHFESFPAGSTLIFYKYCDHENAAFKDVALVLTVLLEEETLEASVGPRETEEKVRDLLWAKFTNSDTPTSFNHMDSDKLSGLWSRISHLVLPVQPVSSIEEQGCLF
Sequence of Fibroblast growth factor 10 (Homo sapiens) (O15520 whole entry, looked up): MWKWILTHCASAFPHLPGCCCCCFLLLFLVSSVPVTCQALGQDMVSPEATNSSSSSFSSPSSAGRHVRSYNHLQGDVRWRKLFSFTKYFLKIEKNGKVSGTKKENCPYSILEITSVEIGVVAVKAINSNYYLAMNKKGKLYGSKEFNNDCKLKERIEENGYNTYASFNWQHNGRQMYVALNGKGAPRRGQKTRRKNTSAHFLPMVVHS
Sequence of Follistatin-related protein 3 (Homo sapiens) (O95633 whole entry, looked up): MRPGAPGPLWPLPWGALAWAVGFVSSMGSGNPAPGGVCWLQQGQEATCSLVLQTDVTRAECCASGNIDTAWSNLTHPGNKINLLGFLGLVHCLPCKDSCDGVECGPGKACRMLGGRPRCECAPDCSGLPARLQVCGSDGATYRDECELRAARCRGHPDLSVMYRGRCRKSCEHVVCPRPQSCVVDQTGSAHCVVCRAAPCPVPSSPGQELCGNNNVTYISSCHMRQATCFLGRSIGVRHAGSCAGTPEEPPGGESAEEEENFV
Sequence of Dickkopf-related protein 1 (Homo sapiens) (O94907 whole entry, looked up): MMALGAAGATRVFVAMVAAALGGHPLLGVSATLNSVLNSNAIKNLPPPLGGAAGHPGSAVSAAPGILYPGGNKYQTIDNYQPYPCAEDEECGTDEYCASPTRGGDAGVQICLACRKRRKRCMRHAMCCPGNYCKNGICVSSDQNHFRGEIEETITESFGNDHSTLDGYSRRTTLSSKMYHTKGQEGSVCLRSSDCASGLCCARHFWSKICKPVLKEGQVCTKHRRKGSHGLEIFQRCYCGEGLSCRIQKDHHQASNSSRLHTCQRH
Sequence of Epidermal growth factor receptor (Homo sapiens) (P00533 whole entry, looked up): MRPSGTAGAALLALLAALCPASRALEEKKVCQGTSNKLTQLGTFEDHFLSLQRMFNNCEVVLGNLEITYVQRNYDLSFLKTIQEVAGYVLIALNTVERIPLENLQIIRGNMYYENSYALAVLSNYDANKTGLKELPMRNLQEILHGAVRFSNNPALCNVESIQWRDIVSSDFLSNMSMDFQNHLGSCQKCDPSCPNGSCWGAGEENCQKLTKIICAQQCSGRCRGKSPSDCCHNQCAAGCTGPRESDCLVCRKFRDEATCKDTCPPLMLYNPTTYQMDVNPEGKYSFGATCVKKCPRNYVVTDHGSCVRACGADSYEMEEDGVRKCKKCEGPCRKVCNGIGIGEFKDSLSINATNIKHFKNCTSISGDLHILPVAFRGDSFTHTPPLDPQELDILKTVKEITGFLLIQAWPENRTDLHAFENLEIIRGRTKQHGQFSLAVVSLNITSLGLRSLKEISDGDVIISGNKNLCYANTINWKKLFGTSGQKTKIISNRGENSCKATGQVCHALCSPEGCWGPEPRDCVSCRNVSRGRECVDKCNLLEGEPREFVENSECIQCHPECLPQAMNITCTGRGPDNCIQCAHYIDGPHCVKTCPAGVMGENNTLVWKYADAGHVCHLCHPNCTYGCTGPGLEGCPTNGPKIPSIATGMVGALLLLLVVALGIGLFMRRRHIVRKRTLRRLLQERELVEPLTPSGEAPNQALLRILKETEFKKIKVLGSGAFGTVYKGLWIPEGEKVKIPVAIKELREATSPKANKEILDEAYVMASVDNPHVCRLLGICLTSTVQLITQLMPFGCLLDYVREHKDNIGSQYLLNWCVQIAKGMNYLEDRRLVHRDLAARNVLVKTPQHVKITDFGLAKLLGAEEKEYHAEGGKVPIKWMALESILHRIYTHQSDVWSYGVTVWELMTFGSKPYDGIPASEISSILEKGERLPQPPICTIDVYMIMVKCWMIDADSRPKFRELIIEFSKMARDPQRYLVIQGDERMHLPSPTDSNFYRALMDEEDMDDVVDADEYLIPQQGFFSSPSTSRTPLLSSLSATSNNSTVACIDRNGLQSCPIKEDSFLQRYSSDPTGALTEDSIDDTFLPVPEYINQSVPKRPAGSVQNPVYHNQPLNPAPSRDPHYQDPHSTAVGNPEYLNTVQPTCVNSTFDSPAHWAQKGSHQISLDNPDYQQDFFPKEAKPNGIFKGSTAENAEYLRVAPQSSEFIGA

SMILES: CCN1C(=O)[C@H]2[C@H]3[C@H](O)[C@H](O)CC(=O)[C@H]3CC[C@H]2C1=O
- composite z-score [1]: 0.288
- z-score [2]: -0.955 (inactive)
- z-score [3]: -0.38 (inactive)
- z-score [4]: -0.18 (inactive)
- composite z-score [5]: 0.718
- z-score [6]: 0.759 (inactive)
- composite z-score [7]: -0.228
- composite z-score [8]: 0.675
- composite z-score [9]: 0.386
- composite z-score [10]: -0.0989
- composite z-score [11]: 0.519
- composite z-score [12]: -0.106
- composite z-score [13]: -0.721
- z-score [14]: 0.691 (inactive)
- composite z-score [15]: 0.406
- composite z-score [16]: 0.713
- composite z-score [17]: 0.371
- composite z-score [18]: 0.396
- composite z-score [19]: 0.776
- composite z-score [20]: -0.249

SMILES: COC(=O)CC=C[C@@H](C)[C@@H](C=NO[C@@H]1O[C@H](COC(C)=O)[C@@H](OC(C)=O)[C@H](OC(C)=O)[C@H]1OC(C)=O)OC
- composite z-score [1]: 1.18
- z-score [2]: 0.492 (inactive)
- z-score [3]: 0.146 (inactive)
- z-score [4]: 0.119 (inactive)
- composite z-score [5]: 0.062
- z-score [6]: -0.742 (inactive)
- composite z-score [7]: -0.0397
- composite z-score [8]: 0.27
- composite z-score [9]: -0.297
- composite z-score [10]: -0.0506
- composite z-score [11]: -0.225
- composite z-score [12]: -0.194
- composite z-score [13]: -0.463
- z-score [14]: 0.869 (inactive)
- composite z-score [15]: -0.481
- composite z-score [16]: -0.757
- composite z-score [17]: 0.383
- composite z-score [18]: -0.4
- composite z-score [19]: -2.27
- composite z-score [20]: -2.01

SMILES: COC(=O)[C@@H]1CC[C@H](C)[C@@H](c2ccc(C)cc2)N1C(=O)c1ccc(C=NOC[C@@H](C)[C@H](OCc2ccccc2)C(C)C)cc1
- composite z-score [1]: 1.55
- z-score [2]: -2.56 (inactive)
- z-score [3]: -6.29 (inactive)
- z-score [4]: -1.51 (inactive)
- composite z-score [5]: 1.3
- z-score [6]: 0.862 (inactive)
- composite z-score [7]: -0.244
- composite z-score [8]: 0.573
- composite z-score [9]: 1.09
- composite z-score [10]: 0.102
- composite z-score [11]: 0.854
- composite z-score [12]: 0.0975
- composite z-score [13]: -0.233
- z-score [14]: -1.12 (inactive)
- composite z-score [15]: 0.532
- composite z-score [16]: 1.16
- composite z-score [17]: 0.814
- composite z-score [18]: 0.804
- composite z-score [19]: 0.414
- composite z-score [20]: -0.182

SMILES: CC(=O)OC[C@H]1O[C@H](CCON=C2[C@H]3CCn4c(=O)n(-c5ccccc5)c(=O)n4[C@H]3[C@H](O)[C@@H]3O[C@H]23)C=C[C@@H]1OC(C)=O
- composite z-score [1]: 0.156
- z-score [2]: -0.111 (inactive)
- z-score [3]: 0.127 (inactive)
- z-score [4]: 0.49 (inactive)
- composite z-score [5]: 0.77
- z-score [6]: 0.93 (inactive)
- composite z-score [7]: -0.25
- composite z-score [8]: 1.43
- composite z-score [9]: 0.587
- composite z-score [10]: 0.0488
- composite z-score [11]: 0.0057
- composite z-score [12]: -0.149
- composite z-score [13]: -0.442
- z-score [14]: 0.838 (inactive)
- composite z-score [15]: 0.527
- composite z-score [16]: 0.494
- composite z-score [17]: 0.432
- composite z-score [18]: 0.446
- composite z-score [19]: 0.404
- composite z-score [20]: -0.636

SMILES: CCOC(=O)[C@H](Cc1ccccc1)NC(=O)CCC1CC(OC(=O)NCCc2ccc(F)cc2)CC2(CCCC(COC(=O)NCCCN3CCCC3=O)O2)O1 (stereo not given in full)
- composite z-score [1]: 1.37
- z-score [2]: -1.68 (inactive)
- z-score [3]: -0.574 (inactive)
- z-score [4]: 0.674 (inactive)
- composite z-score [5]: 2
- z-score [6]: -0.806 (inactive)
- composite z-score [7]: -0.0986
- composite z-score [8]: 0.373
- composite z-score [9]: 1.14
- composite z-score [10]: 0.006
- composite z-score [11]: 0.844
- composite z-score [12]: -0.257
- composite z-score [13]: -0.802
- z-score [14]: -1.79 (inactive)
- composite z-score [15]: 0.767
- composite z-score [16]: 0.843
- composite z-score [17]: 0.478
- composite z-score [18]: 0.69
- composite z-score [19]: 0.493
- composite z-score [20]: -0.103

SMILES: CCCCc1nc2c(c3c1C[C@H](C)OC3)CN(CCOc1ccccc1)CC2
- composite z-score [1]: 1.44
- z-score [2]: -2.26 (inactive)
- z-score [3]: -4.02 (inactive)
- z-score [4]: 0.574 (inactive)
- composite z-score [5]: 1.62
- z-score [6]: 0.976 (inactive)
- composite z-score [7]: -0.005
- composite z-score [8]: 0.339
- composite z-score [9]: 0.732
- composite z-score [10]: 0.219
- composite z-score [11]: 0.489
- composite z-score [12]: 0.107
- composite z-score [13]: -0.277
- z-score [14]: -1.21 (inactive)
- composite z-score [15]: 0.632
- composite z-score [16]: 0.427
- composite z-score [17]: 0.681
- composite z-score [18]: 1.27
- composite z-score [19]: 0.302
- composite z-score [20]: 0.765

SMILES: C=CC[C@@H]1C=C[C@H](ON=C(C)CCN2CCc3nc(-c4ccccc4)c(-c4ccccc4)cc3C2)[C@@H](CO)O1
- composite z-score [1]: 1.55
- z-score [2]: -0.67 (inactive)
- z-score [3]: -4.53 (inactive)
- z-score [4]: -3.82 (inactive)
- composite z-score [5]: 1.53
- z-score [6]: 1.42 (inactive)
- composite z-score [7]: -0.152
- composite z-score [8]: 0.631
- composite z-score [9]: 0.858
- composite z-score [10]: -0.0332
- composite z-score [11]: 0.775
- composite z-score [12]: -0.243
- composite z-score [13]: -0.574
- z-score [14]: 0.0139 (inactive)
- composite z-score [15]: 0.524
- composite z-score [16]: 0.702
- composite z-score [17]: 0.359
- composite z-score [18]: 0.808
- composite z-score [19]: 0.627
- composite z-score [20]: 1.07

SMILES: COC(=O)[C@H]1[C@@H](O)[C@@]2(O)c3ccccc3O[C@@]2(c2ccccc2)[C@@H]1c1ccccc1
- composite z-score [1]: -0.701
- z-score [2]: 0.0966 (inactive)
- z-score [3]: 0.226 (inactive)
- z-score [4]: 0.705 (inactive)
- composite z-score [5]: 0.124
- z-score [6]: 0.685 (inactive)
- composite z-score [7]: -0.0324
- composite z-score [8]: -0.169
- composite z-score [9]: -0.104
- composite z-score [10]: -0.123
- composite z-score [11]: -0.125
- composite z-score [12]: -0.12
- composite z-score [13]: -0.535
- z-score [14]: 0.217 (inactive)
- composite z-score [15]: 0.0746
- composite z-score [16]: -0.0393
- composite z-score [17]: 0.396
- composite z-score [18]: -0.134
- composite z-score [19]: 0.384
- composite z-score [20]: -0.011

SMILES: CCOC(=O)[C@H](Cc1ccccc1)NC(=O)CCC1CC(OC(=O)NCc2cccc3ccccc23)CC2(CCCC(COC(=O)NCc3cccc(C(F)(F)F)c3)O2)O1 (stereo not given in full)
- composite z-score [1]: 0.176
- z-score [2]: 0.655 (inactive)
- z-score [3]: 0.611 (inactive)
- z-score [4]: 1.67 (inactive)
- composite z-score [5]: 1.48
- z-score [6]: -0.353 (inactive)
- composite z-score [7]: -0.217
- composite z-score [8]: 0.0178
- composite z-score [9]: 0.212
- composite z-score [10]: -0.114
- composite z-score [11]: 0.532
- composite z-score [12]: -0.181
- composite z-score [13]: -0.172
- z-score [14]: -0.247 (inactive)
- composite z-score [15]: 0.152
- composite z-score [16]: -0.189
- composite z-score [17]: -0.185
- composite z-score [18]: -0.278
- composite z-score [19]: 0.025
- composite z-score [20]: -0.151

SMILES: COc1ccc(C#C[C@@H]2C=C[C@H](OC(C)=O)[C@@H](COC(C)=O)O2)cc1
- composite z-score [1]: 0.474
- z-score [2]: -0.551 (inactive)
- z-score [3]: -2.35 (inactive)
- z-score [4]: -0.451 (inactive)
- composite z-score [5]: 0.387
- z-score [6]: 1.04 (inactive)
- composite z-score [7]: 0.0164
- composite z-score [8]: 0.622
- composite z-score [9]: 0.493
- composite z-score [10]: -0.122
- composite z-score [11]: 0.647
- composite z-score [12]: -0.174
- composite z-score [13]: -0.289
- z-score [14]: -0.613 (inactive)
- composite z-score [15]: 0.465
- composite z-score [16]: 0.185
- composite z-score [17]: 0.586
- composite z-score [18]: 0.842
- composite z-score [19]: 0.476
- composite z-score [20]: 1.18
